Test results published in ChEMBL document CHEMBL3433997, “St. Jude Leishmania screening dataset” (2016).

Legend:
Type in all cases: functional
[1] = target: Solute carrier family 2, facilitated glucose transporter member 1 (Homo sapiens) (UniProt P11166); assay: ST_JUDE_LEISH: Cytotoxicity at 2uM final concentration against transgenic Leishmania Mexicana promastigotes LmGLUT1 that are glucose transport deficient and complemented with the human glucose transporter GLUT1. Activity is measured by DNA content using SYBR green in vitro
[2] = target: Hexose transporter 1 (Plasmodium falciparum) (UniProt O97467); assay: ST_JUDE_LEISH: Cytotoxicity at 2uM final concentration against transgenic Leishmania Mexicana promastigotes LmPfHT that are glucose transport deficient and complemented with the Plasmodium falciparum hexose transporter. Activity is measured by DNA content using SYBR green in vitro
[3] = target: Glucose transporter (Leishmania mexicana) (UniProt O61059); assay: ST_JUDE_LEISH: Cytotoxicity at 2uM final concentration against transgenic Leishmania Mexicana promastigotes LmGT2 that are glucose transport deficient and complemented with the L. Mexicana glucose transporter 2. Activity is measured by DNA content using SYBR green in vitro

Solute carrier family 2, facilitated glucose transporter member 1 (Homo sapiens), sequence (P11166 whole entry): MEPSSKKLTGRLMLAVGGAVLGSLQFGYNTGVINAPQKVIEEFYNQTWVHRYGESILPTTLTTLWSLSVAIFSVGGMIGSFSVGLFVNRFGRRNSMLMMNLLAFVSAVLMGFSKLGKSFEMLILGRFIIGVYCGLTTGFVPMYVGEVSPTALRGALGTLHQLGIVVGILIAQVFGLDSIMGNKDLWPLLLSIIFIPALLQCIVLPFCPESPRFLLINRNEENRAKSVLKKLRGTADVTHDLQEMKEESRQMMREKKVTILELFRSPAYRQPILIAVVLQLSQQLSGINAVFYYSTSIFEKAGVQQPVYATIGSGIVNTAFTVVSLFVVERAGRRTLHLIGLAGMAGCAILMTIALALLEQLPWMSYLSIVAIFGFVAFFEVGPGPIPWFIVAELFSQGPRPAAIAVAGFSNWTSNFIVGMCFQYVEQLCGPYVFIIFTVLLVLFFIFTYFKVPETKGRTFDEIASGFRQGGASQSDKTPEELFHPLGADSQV

Row | Compound | inhibition [1] [%] | inhibition [2] [%] | inhibition [3] [%]
1 | Cc1ccc(NC(=O)c2ccc3ncccc3c2)cc1OC1CCN(CCC(C)C)CC1 | 3.07 | 2.35 | 4.09
2 | Cc1cc(-c2ccc(CNCc3ccc(F)cc3)cc2)ccc1S(=O)(=O)NCCN1CCCC1 | 66.4 | 41.4 | -2.93
3 | Cc1cc2c(cc1C(F)(F)F)N(C(=O)Nc1cccc(C(=O)NC3CCN(Cc4ccccc4)CC3)c1)CC2 | 2.13 | 3.38 | 3.16
4 | Cc1cc(-c2cc(-c3ccc(OCCN(C)C)cc3)[nH]c2-c2ccc3c(c2)CCC3=NO)ccn1 | 4.92 | 3.52 | 2.39
5 | c1ccc(COc2ccc(C3CCCCC3)cc2)nc1 | 0.38 | 2.32 | 2.1
6 | Cc1ccc(C(C#N)c2ccc3c(C(F)(F)F)cc(C(F)(F)F)nc3n2)cc1 (stereo not drawn) | 1.88 | 2.44 | 4.34
7 | c1cc(Nc2nccc(-c3cnn4ncccc34)n2)cc(-c2cnco2)c1 | 35.9 | 45.8 | 63.1
8 | CCOC(=O)c1c(CSc2ccccc2)oc2cc(CN(C)C)c(O)c(Cl)c12 | 1.18 | 0.44 | -0.41
9 | Cc1c(CN2CCC(N3CCC(C(=O)NC4CC4)CC3)CC2)[nH]c2c(Cl)cccc12 | 9.37 | 11.6 | 9.75
10 | CCN(CC)CCN(Cc1ccc(-c2ccc(C(F)(F)F)cc2)cc1)C(=O)c1ccc(-c2ccc(NC(=O)OC)cc2C)cc1 | 29.9 | 17.9 | 10.1
11 | Cc1cc(N[C@@H](Cc2ccccc2)C(=O)NCc2cccs2)nc(NCCc2ccccc2)n1 | 2.96 | 2.94 | -1.2
12 | COc1ccc([N+](=O)[O-])cc1N(Cc1ccccc1-c1ccccc1)S(=O)(=O)c1ccc(C(F)(F)F)cc1 | 3.87 | 5.68 | 2.13
13 | CCCCCCc1cc(Oc2c(I)cc(C[C@H](N)C(=O)O)cc2I)ccc1O | 0.33 | 1.79 | -0.38
14 | COc1ccc2nc3cc(Cl)ccc3c(NCCN(C)C)c2c1 | 7.53 | 5.07 | 6.53
15 | Fc1ccc(Nc2ccnc3cc(-c4ccc(CN5CCOCC5)o4)ccc23)c(Cl)c1 | 9.15 | 8.02 | 7.49
16 | CCCCCCNC(=O)C1Cc2c([nH]c3ccc(Br)cc23)C2(CCN(CCc3ccccc3)CC2)N1 (stereo not drawn) | 13.8 | 10.8 | 9.91
17 | Cc1cccc2nc(-c3ccc(-c4cccc(C(=O)N5CCCCC5C(C)O)c4)s3)[nH]c12 (stereo not drawn) | 1.3 | 2.52 | 3.46
18 | Cc1nc2cc(/C=C/C(=O)NC3CCC(CCN4CCc5ccc(C#N)cc5CC4)CC3)ccc2[nH]1 (stereo not drawn) | 3.09 | 2.24 | 3.19

Row | Compound | inhibition [1] [%] | inhibition [2] [%] | inhibition [3] [%]
19 | CCc1ccc(NC(=O)c2cccc(CN3CCCN(CC4CCCCC4)CC3)c2)cc1 | 1.02 | 1.36 | -2.12
20 | N=C(N)NN=Cc1c2ccccc2c(Cl)c2ccc(Cl)cc12 | 107 | 106 | 104
21 | COC(=O)C1=C(C)NC2=C(C(=O)CC(c3ccc(OC)c(OC)c3)C2)C1c1cccc(O)c1 (stereo not drawn) | 3.8 | 3.84 | 3.82
22 | Cc1cc(Nc2ccccc2)nc(Nc2ccccc2C)n1 | 5.24 | 4.32 | 0.47
23 | N#Cc1ccc2[nH]cc(C(=O)CCCCCN(Cc3ccccc3)Cc3ccccc3)c2c1 | 0.31 | -2.35 | -0.24
24 | CCCn1c(Sc2ccc(C#N)c([N+](=O)[O-])c2)nnc1-c1cc(OC)cc(OC)c1 | 0.5 | 4.36 | 1.24
25 | Cc1cnc(C(=O)Nc2cccc(-c3cccc(-c4nc5cc(F)ccc5[nH]4)c3)c2)cn1 | 8.32 | 5.55 | 5.18
26 | O=C(/C=C/c1ccc2ccccc2c1)NCCCCCN1CCC(c2c[nH]c3ccccc23)CC1 | 3.34 | 5.66 | 0.03
27 | O=C(Nc1cccc(-c2ccc(-c3nc4cc(F)ccc4[nH]3)cc2)c1)Nc1ccc(F)c(F)c1F | 2.86 | 4.09 | -1.44
28 | CC(C)c1ccc(NC(=O)NC2CCN(CCCCCNC(=O)/C=C/c3ccc(Cl)c(Cl)c3)CC2)cc1 | -0.71 | -0.91 | -0.17
29 | COc1ccc2nccc([C@@H](O)CN3CCC(NCc4ccc5c(c4)nnn5C(C)C)CC3)c2c1 | 18.3 | 20.9 | 5
30 | CN1CCN(C(C(=O)NCc2cc(Cl)cc(Cl)c2)c2ccc(Nc3cccc(C(F)(F)F)c3)cc2)CC1 (stereo not drawn) | 1 | -2.61 | -2.02
31 | c1cncc(-c2cc(N3CCc4ccccc4C3)nc(-c3ccncc3)n2)c1 | 8.78 | 7.89 | 4.28
32 | COc1ccc(-c2cnc(NCc3ccccc3)nc2)cc1CNC1CCN(C)CC1 | -0.17 | 1.06 | -0.94
33 | COc1cccc(-c2ccc(NC(=O)C3CCCN(Cc4cccc(OC)c4O)C3)cc2)c1 (stereo not drawn) | 3.21 | 2.29 | -0.64
34 | NC(=O)c1sc(-n2cnc3ccc(OCC4CCNCC4)cc32)cc1OCc1ccccc1C(F)(F)F | 0.4 | -0.16 | 0.31
35 | COc1ccc(Cc2cccc(C(C(=O)NCc3cc(Cl)cc(Cl)c3)N3CCN(C)CC3)c2)cc1 (stereo not drawn) | -1.02 | -1.26 | 0.4
36 | CC(=O)c1c(CC(=O)O)c2ccccc2n1O | 2.28 | 4.52 | 3.07
